CYP2C9 inh – inhibitors of human CYP2C9; P11712; CYP2C9 Supersomes, luciferin-H conversion, luminescence; inhibition, % at 5 µM; 20% of 96,000 active; AID 777;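 active = blocking of liver enzyme CYP2C9 beyond about 50% at 5 µM, limit read from the data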
PTK2B oligo ant – blocks oligomerization of human Pyk2 in cells; Q293 cells, Pyk2 FERM NanoBiT luminescence; active compounds read low; Q14289; 0.83% of 99,000 active; z-score (the deposit names both 25 µM and 10 µM);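 active = Z-score of -3 or lower, scaled per plate to the spread of control and sample wells; inactive = z-score above -3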;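 also: negative z-score means lost luminescence so less FERM oligomerization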
CYP2C19 activ – increases human CYP2C19 enzyme activity; P33261; recombinant CYP2C19, luciferin-H EGE luminescence; active compounds read high; 0 = fully inhibited enzyme, 1 = untreated enzyme; activation factor at 5 µM; 96,000 tested, under 10 active; AID 1025;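 active = activation factor of at least 2 at 5 µM in the primary screen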;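 also: 0 = wells with 2.5 mM tranylcypromine and 1 = vehicle-only wells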
CYP2C19 inh – blocks human cytochrome P450 2C19; inhibition, % at 5 µM; 21% of 96,000 active; CYP2C19 Supersomes, luciferin-H EGE luminescence, 30 min;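 active = CYP2C19 inhibition above a set limit at 5 µM in the primary screen, cut at about 50% in these data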;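 also: plate controls were negative control wells for no effect and 2.5 mM tranylcypromine positive control for full effect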
CYP2C9 act – activators of human CYP2C9; recombinant CYP2C9, luciferin-H conversion, luminescence; active compounds read high; factor 1 = untreated enzyme, 0 = blocked; activation factor at 5 µM; 1.4% of 96,000 active; AID 1024;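 active = activation factor of 2 or more for CYP2C9 at a 5 µM dose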;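 also: 0 = sulfaphenazole-blocked wells and 1 = vehicle-only wells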
Numbers without * were called inactive; / = no result shown. In the library only some 28% were active in any assay of this set; here they are far more common.

SMILES	CYP2C9 inh	PTK2B oligo ant	CYP2C19 activ	CYP2C19 inh	CYP2C9 act
Cc1ccc(S(=O)(=O)N(CC(=O)NCCC2=CCCCC2)Cc2ccccc2F)cc1	52*	0.66	0.8	22	0.5
Cn1c(SCC(=O)Nc2cc(=O)n(C)c(=O)n2C)nnc1-c1cccs1	3	/	0.8	15	1
CS(=O)(=O)N(CC(=O)Nc1ccc(CC#N)cc1)c1ccc(C23CC4CC(CC(C4)C2)C3)cc1	59*	-1	0.9	11	0.4
CCCC(=O)c1c(C)c2ccccc2n1C	-11	0.13	0.6	35	1.1
CCOC(=O)C(NCc1ccccc1OC)(NC(=O)c1ccccc1)C(F)(F)F (stereo not drawn)	63*	1.2	0.5	48	0.4
CN1CCN(c2ccccc2NC(=O)c2cccc(OCc3ccccc3)c2)CC1	52*	1.5	0.5	50	0.5
CCOC(=O)CN1C(=O)C(=O)c2cccc(C)c21	32	/	1	2	0.7
CN1CCN(S(=O)(=O)c2cccc(C(=O)NC3CCCc4ccccc43)c2)CC1 (stereo not drawn)	5	1.5	1	1	0.9
O=C(OCC(=O)N1CCN(C(=O)c2ccco2)CC1)c1cc(-c2ccccc2)nc2ccccc12	76*	-0.56	0.5	50	0.2
Cc1ccc(CSC2=Nc3sccc3C3=NC(=O)CN23)cc1	26	-1.6	0.3	66*	0.7
O=C(CSc1nnc(CNC(=O)c2ccccc2F)o1)c1ccccc1	37	0.28	0.7	30	0.6
O=C(Nc1cccc(O)c1)c1ccc(Br)c(S(=O)(=O)N2CCCCC2)c1	5	-2.2	1	0	1
CCCNS(=O)(=O)c1ccc(OCC(=O)N2CCOCC2)cc1	/	0.75	/	/	/
COc1ccc(C)cc1NC(=O)C1CC(=O)OC12CCCCC2 (stereo not drawn)	3	-0.33	0.2	78*	1
O=C(O)c1ccccc1OCCOc1ccccc1	-2	-0.03	0.8	18	1
COC(=O)c1ccccc1S(=O)(=O)N(CCCO)Cc1cc2c(C)ccc(C)c2[nH]c1=O	84*	-1.9	0.5	54*	0.2
COc1ccc(C(=O)Nc2ccc(S(=O)(=O)N3CCCCC3)cc2)cc1	5	-1.8	1	-2	0.9
O=c1[nH]c2ccccc2nc1C(Cl)c1ccccc1 (stereo not drawn)	-12	/	0.7	27	1.1
CS(=O)(=O)N(Cc1ccco1)CC(O)Cn1c2ccccc2c2ccccc21 (stereo not drawn)	59*	-0.26	0.4	63*	0.4
C=CCn1c(C)cc(C(=O)CN2C(=O)NC3(CCCc4ccccc43)C2=O)c1C (stereo not drawn)	82*	-0.03	0.6	44	0.2
O=C(CCCn1c(=O)[nH]c2cc(Cl)ccc2c1=O)N1CCN(c2ccc([N+](=O)[O-])cc2)CC1	-4	0.02	1.2	-16	1
Cc1ccc(OCc2nc(C#N)c(NCc3ccc4c(c3)OCO4)o2)cc1	99*	-0.66	0	98*	0
CC(=O)Nc1ccccc1NS(=O)(=O)c1ccc(Cl)cc1	45	0.69	0.1	91*	0.6
CC1CN(c2oc(Cc3cccc4ccccc34)nc2C#N)CC(C)O1 (stereo not drawn)	60*	0.11	0.4	64*	0.4
CC(=O)c1cccc(NC(=O)CN(c2ccccc2F)S(C)(=O)=O)c1	49	-0.41	0.5	54*	0.5
SMILES	CYP2C9 inh	PTK2B oligo ant	CYP2C19 activ	CYP2C19 inh	CYP2C9 act
C=CCc1cc(C(=O)N2CCCCC2)ccc1O	34	0.14	0.1	89*	0.7
CCc1cc2cccc(C)c2nc1SCC(=O)NNC(=O)c1ccco1	-48	1.9	1.2	-17	1.5
CN(CC(=O)Nc1ccc(C#N)cc1)Cc1ccc(Cl)cc1	75*	0.36	0.1	89*	0.2
OC1(c2ccc(F)cc2)CCN(Cc2nnnn2Cc2cccs2)CC1	60*	-1.2	0.3	75*	0.4
CC(=O)ON1C(C)(C)Cc2noc(N)c2C1(C)C	1	-0.04	1.1	-5	1
CC(=O)Nc1ccc(S(=O)(=O)N2CCN(C(=O)Cc3ccccc3)CC2)cc1	/	0.44	/	/	/
CCOC(=O)C1=C(C)NC2=C(C(=O)CC(C)(C)C2)C1c1coc2ccccc2c1=O (stereo not drawn)	/	-0.19	/	/	/
Cc1ccc2[nH]c3c(c2c1)CN(C(=O)CN1CCN(Cc2ccc4c(c2)OCO4)CC1)CC3	62*	-0.1	0.4	62*	0.4
CCCOC(=O)CSc1nc(N)c(C#N)c(-c2ccco2)c1C#N	/	0.84	/	/	/
Cc1onc(-c2ccccc2Cl)c1C(=O)NCc1ccc(N2CCCC2=O)cc1	67*	1.5	0.5	53*	0.3
Cc1cccc(CSc2nc3sc(C)c(C)c3c(=O)n2Cc2ccco2)c1	84*	1.3	0.6	42	0.2
O=C(O)CSc1nnc(SCc2cccc3ccccc23)s1	46	0	1	-4	0.5
CC(=O)C1=C(C)NC(SCC(=O)c2ccc(C)cc2)=C(C#N)C1c1ccco1 (stereo not drawn)	96*	/	0	99*	0
COC(=O)C1CSc2[nH]c(=O)sc2C1c1ccccc1 (stereo not drawn)	47	-0.17	0.6	42	0.5
CCC(C)NS(=O)(=O)c1ccc(NS(=O)(=O)c2ccc(F)cc2)cc1 (stereo not drawn)	98*	0.35	0.3	74*	0
Cc1nn2c(-n3ccnc3)c3c(nc2c1-c1ccccc1)CCC3	63*	-0.67	0	96*	0.4
CCOC(=O)CC1C(=O)NCCN1C(=O)c1cccc(C(F)(F)F)c1 (stereo not drawn)	3	-0.42	1.1	-7	1
CCOC(=O)c1ccc(COC(=O)c2cc3ccccc3oc2=O)o1	8	0.61	0.5	52*	0.9
O=C(Nc1nc(-c2cccs2)cs1)c1ccc(Cl)cc1	27	0.61	1.2	-21	0.7
O=C(Nn1cnnc1)c1ccccc1CCc1ccccc1	36	1.2	0.8	20	0.6
CCOc1ncccc1C(=O)OCC(=O)Nc1c(C)cccc1C	24	2.3	0.5	52*	0.8
COc1cc2c(cc1OC)C(C(=O)N1CCN(c3ccccc3)CC1)C(c1cccs1)N(C)C2=O (stereo not drawn)	7	0.67	0.9	12	0.9
Cc1ccc(-c2nc(N/N=C/c3ccncc3)c3ccccc3n2)cc1	94*	-2.4	0	98*	0.1
CCOC(=O)N1CCN(C(=O)CNCc2cccs2)CC1	11	-0.33	0.8	19	0.9
CC1(C)CC(=O)C2=C(C1)N=C1c3ccccc3C(=O)C1C2c1ccc(Cl)cc1 (stereo not drawn)	92*	-1.8	0.2	81*	0.1
O=C(Nc1ccc2ccccc2c1)c1cnccn1	-22	0.29	0.4	56*	1.2
COc1cccc(-c2nnc3n2N=C(C(C)(C)C)CS3)c1	30	-1.9	0.3	68*	0.7
O=C(CSc1nccc2ccccc12)N1CCN(c2ccccn2)CC1	-46	/	0.3	66*	1.5
CCOC(=O)CC1=C(C(=O)OCC)C(c2cccs2)C(C#N)=C(N)O1 (stereo not drawn)	28	0.72	0.2	78*	0.7
Cc1cc(C)cc(NC(=S)NCc2cccn2C)c1	-110	0.34	0.9	14	2.1*

High-throughput results: PubChem BioAssay, Sanford-Burnham Center for Chemical Genomics
